# Several values for one entry are separate records, joined by “and”; a condition that tells them apart may be missing. Equal values may be shown once. Activity calls are given as the source filed them. Where a call stands in place of a potency, no number is given. Unless noted, calls come from the whole dose curve; as a rule, active = well fitted inhibition curve with a large enough effect; inconclusive = small, poorly fitted or top-dose-only effect; inactive = flat fitted curve, though single readings scatter.
# Legend:
# [1] = target: Ubiquitin carboxyl-terminal hydrolase 1 (Homo sapiens) (UniProt O94782); assay: Inhibitors of USP1/UAF1: Pilot qHTS (AID 504865); conditions: purified USP1/UAF1, Ub-rhodamine cleavage fluorescence; series mostly up to 114 µM; note: nearly all actives have a fitted effect of over 35% in size; note: potency is the fitted concentration of half-maximal effect
# In short: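 1nM USP1/UAF1 + cpd, 15 min RT; start w/ Ub-Rho 150nM final; kinetic FL 480/540 nm, 6 reads q60 s. Buffer 50mM HEPES pH 7.8, 0.5mM EDTA, 1mM TCEP, 0.01% Tween-20, 0.1 mg/ml BSA.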
# [2] = target: Estrogen receptor (Homo sapiens) (UniProt P03372); assay: qHTS assay for small molecule antagonists of estrogen receptor alpha signaling (AID 588513; active = well fitted curve in the direction sought with a large enough effect in the signal ratio, with a control signal flat, not every such curve was filed as active; inconclusive = small, poorly fitted or top-dose-only effect, or effect the other way, or a change in a side signal; inactive = no such curve, though single readings can be large or run the other way; the % refers to the signal ratio; note: potency is the fitted concentration of half-maximal effect); conditions: ER-alpha-UAS-bla HEK293, beta-lactamase ratio, antagonist mode; series mostly up to 76.9 µM
# In short: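 Beta-lactamase reporter, antagonist mode, HEK 293 GripTite cells; 0.5nM E2 stimulus, 18 h, 37 C; CCF4 dye 2 h RT; fluorescence. IC50 and efficacy from Hill fits, normalized to E2 and DMSO.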
# [3] = target: Estrogen receptor (Homo sapiens) (UniProt P03372); assay: qHTS assay for small molecule agonists of estrogen receptor alpha signaling (AID 588514; calls by dose curve; note: nearly all actives have a fitted effect of over 70% in size); conditions: ER-alpha-UAS-bla HEK293, beta-lactamase ratio, 18 h, percent of full estradiol response, vehicle zero; series mostly up to 76.8 µM
# In short: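 Reporter-gene assay. […] controls beta-lactamase in HEK 293 GripTite cells; after 18 hrs with compound, CCF4 substrate is added for 2 hrs and fluorescence is read.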
# Estrogen receptor (Homo sapiens), sequence (P03372 whole entry, looked up): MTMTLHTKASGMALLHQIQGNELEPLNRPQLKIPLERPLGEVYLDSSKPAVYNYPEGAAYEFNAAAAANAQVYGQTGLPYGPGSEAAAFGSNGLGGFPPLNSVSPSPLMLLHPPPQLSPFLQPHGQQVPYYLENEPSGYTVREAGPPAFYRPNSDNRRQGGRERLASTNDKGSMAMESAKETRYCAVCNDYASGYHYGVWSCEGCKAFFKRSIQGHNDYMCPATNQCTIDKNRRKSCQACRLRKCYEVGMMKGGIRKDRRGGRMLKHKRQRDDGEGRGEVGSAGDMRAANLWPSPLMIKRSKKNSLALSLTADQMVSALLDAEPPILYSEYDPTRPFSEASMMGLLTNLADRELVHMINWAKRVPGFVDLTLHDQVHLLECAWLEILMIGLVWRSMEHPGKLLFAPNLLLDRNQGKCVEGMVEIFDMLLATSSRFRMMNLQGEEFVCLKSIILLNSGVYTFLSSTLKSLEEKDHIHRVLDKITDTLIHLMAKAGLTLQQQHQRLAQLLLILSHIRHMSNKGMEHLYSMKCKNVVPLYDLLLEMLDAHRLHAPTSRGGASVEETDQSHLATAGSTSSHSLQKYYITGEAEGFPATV
# Ubiquitin carboxyl-terminal hydrolase 1 (Homo sapiens), sequence (O94782 whole entry, looked up): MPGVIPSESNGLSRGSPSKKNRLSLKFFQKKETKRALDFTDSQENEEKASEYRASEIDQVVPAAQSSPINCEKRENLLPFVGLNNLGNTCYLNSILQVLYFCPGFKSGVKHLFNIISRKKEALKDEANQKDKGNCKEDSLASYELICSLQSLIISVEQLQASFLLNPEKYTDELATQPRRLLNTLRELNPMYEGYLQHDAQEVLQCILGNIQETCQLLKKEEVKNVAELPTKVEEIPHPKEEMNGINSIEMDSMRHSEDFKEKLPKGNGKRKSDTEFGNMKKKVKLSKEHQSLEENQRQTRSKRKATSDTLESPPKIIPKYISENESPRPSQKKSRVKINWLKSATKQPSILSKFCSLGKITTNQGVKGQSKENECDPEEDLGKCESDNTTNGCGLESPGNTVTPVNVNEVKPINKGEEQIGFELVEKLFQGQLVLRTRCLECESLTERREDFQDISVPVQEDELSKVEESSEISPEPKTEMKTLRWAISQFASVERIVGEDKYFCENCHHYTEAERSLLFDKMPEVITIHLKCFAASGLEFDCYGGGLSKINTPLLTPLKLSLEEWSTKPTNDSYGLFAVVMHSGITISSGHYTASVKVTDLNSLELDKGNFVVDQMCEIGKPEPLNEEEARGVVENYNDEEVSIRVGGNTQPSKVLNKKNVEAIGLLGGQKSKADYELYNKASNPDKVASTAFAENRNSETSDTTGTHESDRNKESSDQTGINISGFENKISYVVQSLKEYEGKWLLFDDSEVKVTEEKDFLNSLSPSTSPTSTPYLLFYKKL
Structure (SMILES),Potency [1],Potency [2],outcome [3]
CC(=O)Oc1ccccc1C(=O)Nc1ncc([N+](=O)[O-])s1,inactive,inactive,
NNC(=O)c1ccncc1,inactive,inactive,inactive
NC(N)=NC(N)=NCCc1ccccc1,inactive,inactive,inactive
Cc1noc(NS(=O)(=O)c2ccc(N)cc2)c1C,inactive,inactive,inactive
CC[C@H](C)C(=O)O[C@H]1C[C@@H](C)C=C2C=C[C@H](C)[C@H](CC[C@@H]3C[C@@H](O)CC(=O)O3)[C@H]21,,inactive,inactive
Nc1[nH]c(=O)ncc1F,inactive,,
CCCCCCNC(=O)n1cc(F)c(=O)[nH]c1=O,inactive,,
S=P(N1CC1)(N1CC1)N1CC1,inactive,inactive,
COc1ccc(-c2ccc3cc(C(=O)O)ccc3c2)cc1C12CC3CC(CC(C3)C1)C2,79.4 µM (active),,
O=C(O)c1cc(=O)[nH]c(=O)[nH]1,inactive,inactive,
COc1cc(NS(=O)(=O)c2ccc(N)cc2)nc(OC)n1,inactive,,
COc1cc2c(Nc3ccc(Br)cc3F)ncnc2cc1OCC1CCN(C)CC1,inactive,,
CC1=NN(c2ccccc2)C(=O)C1,inactive,inactive,inactive
OC(Cn1cncn1)(Cn1cncn1)c1ccc(F)cc1F,inactive,inactive,inactive
COc1ccc2cc3[n+](cc2c1OC)CCc1cc2c(cc1-3)OCO2,inactive,inactive,
CN1CCN(c2c(F)cc3c(=O)c(C(=O)O)cn(CCF)c3c2F)CC1,inactive,,
CCOC(=O)c1ccc(OC(=O)CCCCCN=C(N)N)cc1,inactive,,
Oc1c(Cl)cc(Cl)c2cccnc12,inactive,,
O=P(O)(O)C(O)(Cc1cccnc1)P(=O)(O)O,inactive,,
N=C(N)c1ccc(OCCCCCOc2ccc(C(=N)N)cc2)cc1,inactive,inactive,inactive
CNS(=O)(=O)Cc1ccc2[nH]cc(CCN(C)C)c2c1,inactive,,
Nc1nc(N)nc(-c2cc(Cl)ccc2Cl)n1,inactive,,
CN(C)c1ccc(C(=C2C=CC(=[N+](C)C)C=C2)c2ccc(N(C)C)cc2)cc1,20 µM (active) and 22.4 µM (active),28.2 µM [inconclusive] (active),

# From PubChem BioAssay (NCATS)
